# Experimental data from PubChem BioAssay (Tox21).
# Inconclusive results are not listed. A number with no mark means an inactive call. Activity calls are given as the source filed them. The call rests on the fitted dose curve; in most records, active means well fitted inhibition curve with a large enough effect in the repeat runs; inconclusive means weak or mixed curves; inactive means flat fitted curve, though single readings scatter.
# Target: Luciferin 4-monooxygenase (Photinus pyralis) (UniProt P08659)
# Experiment: qHTS assay to identify small molecule inhibitors of firefly luciferase (AID 1224835); further: nearly all actives have a fitted effect of over 25% in size
# Conditions: purified P. pyralis luciferase, luminescence inhibition; series mostly up to 115 µM; activity change, negative = inhibition: at the top concentration
# Method in brief: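 Inhibition of purified Photinus luciferase is measured by luminescence. Substrate levels (D-luciferin, ATP) sit at their KM values. Each compound is tested in a concentration series.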
# On the % scale 0 is the no-effect control and ±100 the full control effect; potency means the concentration at half of the fitted maximal effect.
# Luciferin 4-monooxygenase (Photinus pyralis), sequence (P08659 whole entry, looked up): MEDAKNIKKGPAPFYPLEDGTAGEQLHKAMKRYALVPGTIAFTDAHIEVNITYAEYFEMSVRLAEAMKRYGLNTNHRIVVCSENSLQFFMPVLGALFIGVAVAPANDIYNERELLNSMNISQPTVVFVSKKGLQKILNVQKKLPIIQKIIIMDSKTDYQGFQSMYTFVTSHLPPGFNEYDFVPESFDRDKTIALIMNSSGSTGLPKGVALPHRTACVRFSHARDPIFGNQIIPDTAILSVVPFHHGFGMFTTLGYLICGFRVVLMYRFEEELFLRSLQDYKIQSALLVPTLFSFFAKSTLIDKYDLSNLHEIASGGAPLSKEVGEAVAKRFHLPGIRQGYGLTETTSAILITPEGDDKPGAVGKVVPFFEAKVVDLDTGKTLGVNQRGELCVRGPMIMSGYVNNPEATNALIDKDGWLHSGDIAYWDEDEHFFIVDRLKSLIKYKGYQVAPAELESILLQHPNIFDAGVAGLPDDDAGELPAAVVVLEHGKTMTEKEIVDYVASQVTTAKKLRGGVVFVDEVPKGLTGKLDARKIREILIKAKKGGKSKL
SMILES,"activity change, negative = inhibition",Potency
CCCC(=O)O[C@]1(C(=O)COC(=O)CC)CC[C@H]2[C@@H]3CCC4=CC(=O)CC[C@]4(C)[C@H]3[C@@H](O)C[C@@]21C,4.64% [at 23.6 µM],
O=C(Nc1ccc([N+](=O)[O-])cc1)Nc1ccc([N+](=O)[O-])cc1,0.269% [at 52.9 µM],
CCCCCCCC/C=C\CCCCCCCC(=O)OC(CO)CO,0.407%,
Nc1nc(Cl)nc2c1ncn2[C@@H]1O[C@H](CO)[C@@H](O)[C@@H]1F,2.01% [at 52.9 µM],
OC(CCCN1CCCCC1)(c1ccccc1)c1ccccc1,-4.37% [at 52.9 µM],
CC(=O)[C@H]1CC[C@H]2[C@@H]3C=CC4=CC(=O)CC[C@@]4(C)[C@@H]3CC[C@]12C,3.18% [at 52.9 µM],
CCN(Cc1cccc(S(=O)(=O)O)c1)c1ccc(C(=C2C=CC(=[N+](CC)Cc3cccc(S(=O)(=O)[O-])c3)C=C2)c2ccccc2)cc1,,22.3 µM (active)
C[N+]1(C)CCC(=C(c2ccccc2)c2ccccc2)CC1,-1.36% [at 52.9 µM],
CCOC(=O)N1CCC(n2c(=O)[nH]c3cc(Cl)ccc32)CC1,0.557% [at 52.9 µM],
CC(=O)OCC(=O)[C@H]1CC[C@H]2[C@@H]3CCC4=CC(=O)CC[C@]4(C)[C@H]3CC[C@]12C,0.942% [at 52.9 µM],
CN1Cc2cc(C(=O)N3CCC(C4CCNCC4)CC3)ccc2N[C@@H](CC(=O)O)C1=O,1.98% [at 52.9 µM],
CN(C)C(=O)Nc1ccc(Oc2ccc(Cl)cc2)cc1,,63.3 µM (active)
Nc1ccc(S(=O)(=O)O)c(N)c1,0.587%,
CCC(=O)Oc1ccc(/C(CC)=C(\CC)c2ccc(OC(=O)CC)cc2)cc1,-1.98%,
CCCOC(=O)c1ccc(N)cc1,0.943% [at 52.9 µM],
O=C(CCCCCCCCC#CI)Oc1ccccc1,-3.98% [at 52.9 µM],
CC(C)CCCC(=O)O,4.59%,
CCC(C(=O)OCCN(CC)CC)c1ccccc1 (stereo not given),-3.11% [at 52.9 µM],
CCn1nc(C)c2c1C(=O)NCC(c1ccc(O)cc1)=N2,-0.694%,
COC(=O)CC(=O)C(C)(C)C,3.61%,

SMILES,"activity change, negative = inhibition",Potency
Cc1ccccc1N1C(=O)c2cc(S(N)(=O)=O)c(Cl)cc2NC1C (stereo not given),0.472% [at 52.9 µM],
O=C(O)c1c(O)c(-c2ccccc2)nc2ccccc12,,34.7 µM (active)
CC1(C)O[C@@H]2C[C@H]3[C@@H]4CCC5=CC(=O)C=C[C@]5(C)[C@H]4[C@@H](O)C[C@]3(C)[C@]2(C(=O)CO)O1,0.55% [at 52.9 µM],
NC(=O)N(O)[C@@H]1COc2cc(OCc3ccccc3)ccc21,,1.12 µM (active)
CCOC(=O)C(C)Oc1ccc(Oc2nc3ccc(Cl)cc3o2)cc1 (stereo not given),,39.9 µM (active)
O=c1[nH]c2ccc(S(=O)CCN3CCC(Cc4ccc(F)cc4)CC3)cc2o1 (stereo not given),4.3%,
CCCCC(CC)COC(=O)COc1ccc(Cl)cc1C (stereo not given),6.45%,
O=S1OCCO1,-1.66%,
CNC(=S)NC,9.39%,
C/C(=N/NC(=O)c1ccncc1)C(=O)O,9.89% [at 52.9 µM],
CO/N=C1\CN(c2nc3c(cc2F)c(=O)c(C(=O)O)cn3C2CC2)CC1CN (stereo not given),-2.48% [at 52.9 µM],
O=C(O)c1ccc(CO)o1,1.5%,
CCCOc1ccc(S(=O)(=O)N2CCN(CC)CC2)cc1-c1nc2c(CC)n(Cc3ccccn3)nc2c(=O)[nH]1,7.35%,
O=C(CCC1CCN(Cc2ccccc2)CC1)c1ccc2c(c1)NCCCC2,-0.49% [at 52.9 µM],
CCOC(=O)OCC,2.38%,
CC(C)(C)CC(C)(C)c1ccc(OCCO)cc1,-0.866%,
CSc1ccc(Oc2ccc(S(N)(=O)=O)cc2CN(C)C)cc1C,3.99%,
CCCCOC(=O)CCS,-7.03%,
COc1ccc([C@@H]2Sc3ccccc3NC(=O)[C@@H]2O)cc1,0.127% [at 52.9 µM],
CCCCCCOC(=O)C(C)C,1.87%,
